From publication PMC7862700, “An all-to-all approach to the identification of sequence-specific readers for epigenetic DNA modifications on cytosine”

Key:
Assay in all cases: DAPPL (digital affinity profiling via proximity ligation, sequencing); 10 mM Tris-HCl pH 7.5, 50 mM NaCl, 1 mM DTT, 4% glycerol, room temperature, 30 min; GST-TFs on glutathione beads, 16-mer random dsDNA library, 0.1% formaldehyde crosslink after washing; high values mean tight binding
FEV = biological target: T1, FEV (Homo sapiens, UniProt Q99581 1-238); conditions: protein: recombinant; tags: N-terminal GST; dsDNA, one strand shown
T1 sequence: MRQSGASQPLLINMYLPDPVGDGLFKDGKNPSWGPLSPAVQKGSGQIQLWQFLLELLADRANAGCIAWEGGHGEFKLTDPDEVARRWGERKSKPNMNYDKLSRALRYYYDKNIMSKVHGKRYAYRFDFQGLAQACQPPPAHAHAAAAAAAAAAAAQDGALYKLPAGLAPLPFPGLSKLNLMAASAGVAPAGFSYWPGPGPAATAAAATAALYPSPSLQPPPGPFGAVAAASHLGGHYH
Outline: (§1)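 Binding signal is each hexamer's read frequency for a factor divided by its frequency in the tag-only sample. The factors were GST-fused human transcription factors from yeast, captured on glutathione beads, DNA-barcoded and pooled with that sample. Pools were incubated with 200 nmole of a random double-stranded 16-mer DNA library in Tris/NaCl/DTT/glycerol buffer at room temperature for 30 min, then washed, crosslinked with 0.1% formaldehyde, proximity-ligated with BsaI/T4 ligase (1 h, 37 °C), PCR-amplified and sequenced on an Illumina NextSeq500.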

ETV5 = ETV5 (Homo sapiens, UniProt P41161 1-510); conditions: protein: recombinant; tags: N-terminal GST; dsDNA, one strand shown
Outline: as §1

HSF1 = HSF1 (Homo sapiens, UniProt Q00613 1-529); conditions: protein: recombinant; tags: N-terminal GST; chain copies: 3; dsDNA, one strand shown
Outline: as §1

SPIC = biological target: T2, SPIC (Homo sapiens, UniProt Q8N5J4 1-248); conditions: protein: recombinant; tags: N-terminal GST; dsDNA, one strand shown
T2 sequence: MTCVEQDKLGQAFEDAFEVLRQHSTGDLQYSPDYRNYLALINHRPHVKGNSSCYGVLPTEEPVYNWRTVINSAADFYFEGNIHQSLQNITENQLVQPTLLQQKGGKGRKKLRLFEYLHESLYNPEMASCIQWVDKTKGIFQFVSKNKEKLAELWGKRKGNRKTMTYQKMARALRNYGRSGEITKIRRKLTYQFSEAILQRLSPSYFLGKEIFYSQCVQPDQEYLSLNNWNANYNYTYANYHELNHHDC
Outline: as §1

ELF4 = ELF4 (Homo sapiens, UniProt Q99607 1-663); conditions: protein: recombinant; tags: N-terminal GST; dsDNA, one strand shown
Outline: as §1

ELK4 = biological target: T3, ELK4 (Homo sapiens, UniProt P28324-2 1-405); conditions: protein: recombinant; tags: N-terminal GST; dsDNA, one strand shown
T3 sequence: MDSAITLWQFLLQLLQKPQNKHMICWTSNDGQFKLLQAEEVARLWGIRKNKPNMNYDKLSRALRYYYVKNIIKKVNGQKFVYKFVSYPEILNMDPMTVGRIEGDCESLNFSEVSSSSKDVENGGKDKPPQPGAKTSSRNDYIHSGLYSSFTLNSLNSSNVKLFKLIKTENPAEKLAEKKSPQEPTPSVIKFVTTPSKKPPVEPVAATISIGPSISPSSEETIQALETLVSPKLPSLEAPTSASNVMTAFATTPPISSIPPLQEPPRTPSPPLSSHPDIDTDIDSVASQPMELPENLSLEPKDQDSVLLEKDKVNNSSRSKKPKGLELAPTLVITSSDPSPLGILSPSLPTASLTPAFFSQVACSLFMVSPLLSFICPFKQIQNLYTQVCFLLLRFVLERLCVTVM
Outline: as §1

ETV2 = biological target: T4, ETV2 (Homo sapiens, UniProt O00321 1-342); conditions: protein: recombinant; tags: N-terminal GST; dsDNA, one strand shown
T4 sequence: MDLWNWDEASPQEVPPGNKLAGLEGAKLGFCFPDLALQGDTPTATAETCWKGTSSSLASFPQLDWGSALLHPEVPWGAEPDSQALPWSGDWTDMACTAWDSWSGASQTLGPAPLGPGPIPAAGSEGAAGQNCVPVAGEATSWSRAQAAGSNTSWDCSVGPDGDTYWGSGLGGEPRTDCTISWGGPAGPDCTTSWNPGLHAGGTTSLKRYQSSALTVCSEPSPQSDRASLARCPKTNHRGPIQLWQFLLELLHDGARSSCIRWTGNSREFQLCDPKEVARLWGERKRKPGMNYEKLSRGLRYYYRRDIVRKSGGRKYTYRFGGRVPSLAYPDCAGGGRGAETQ
Outline: as §1

ELF3 = biological target: T5, ELF3 (Homo sapiens, UniProt P78545 1-371); conditions: protein: recombinant; tags: N-terminal GST; dsDNA, one strand shown
T5 sequence: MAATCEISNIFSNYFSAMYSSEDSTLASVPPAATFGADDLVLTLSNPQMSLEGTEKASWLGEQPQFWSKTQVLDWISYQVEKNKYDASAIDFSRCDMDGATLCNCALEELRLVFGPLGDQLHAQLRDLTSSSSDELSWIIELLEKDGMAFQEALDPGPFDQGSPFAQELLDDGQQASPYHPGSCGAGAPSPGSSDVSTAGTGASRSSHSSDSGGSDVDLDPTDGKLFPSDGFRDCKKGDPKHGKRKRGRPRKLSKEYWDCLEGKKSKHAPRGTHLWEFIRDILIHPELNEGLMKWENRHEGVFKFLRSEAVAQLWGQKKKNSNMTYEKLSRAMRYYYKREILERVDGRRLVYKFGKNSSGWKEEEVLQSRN
Outline: as §1

CRX = CRX (Homo sapiens, UniProt O43186 1-299); conditions: protein: recombinant; tags: N-terminal GST; dsDNA, one strand shown
Outline: as §1

ETV1 = ETV1 (Homo sapiens, UniProt P50549 1-477); conditions: protein: recombinant; tags: N-terminal GST; dsDNA, one strand shown
Outline: as §1

ERF = biological target: T6, ERF (Homo sapiens, UniProt P50548 1-548); conditions: protein: recombinant; tags: N-terminal GST; dsDNA, one strand shown
T6 sequence: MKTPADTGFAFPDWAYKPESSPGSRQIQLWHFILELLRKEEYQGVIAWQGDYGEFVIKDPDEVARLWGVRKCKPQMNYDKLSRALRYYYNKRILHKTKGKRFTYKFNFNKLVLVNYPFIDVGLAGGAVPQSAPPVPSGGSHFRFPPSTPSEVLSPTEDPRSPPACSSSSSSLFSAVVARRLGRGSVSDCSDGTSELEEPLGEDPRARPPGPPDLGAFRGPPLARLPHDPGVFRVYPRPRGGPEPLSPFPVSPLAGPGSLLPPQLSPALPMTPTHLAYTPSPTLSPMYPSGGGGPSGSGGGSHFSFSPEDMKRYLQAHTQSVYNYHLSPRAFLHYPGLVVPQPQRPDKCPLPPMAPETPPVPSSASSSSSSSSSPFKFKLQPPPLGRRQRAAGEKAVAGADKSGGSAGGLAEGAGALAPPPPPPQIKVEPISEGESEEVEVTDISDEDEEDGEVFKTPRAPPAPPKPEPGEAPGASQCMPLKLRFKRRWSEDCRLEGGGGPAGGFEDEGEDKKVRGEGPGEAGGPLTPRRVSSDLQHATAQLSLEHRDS
Outline: as §1

ETV3L = biological target: T7, ETV3L (Homo sapiens, UniProt Q6ZN32 1-361); conditions: protein: recombinant; tags: N-terminal GST; dsDNA, one strand shown
T7 sequence: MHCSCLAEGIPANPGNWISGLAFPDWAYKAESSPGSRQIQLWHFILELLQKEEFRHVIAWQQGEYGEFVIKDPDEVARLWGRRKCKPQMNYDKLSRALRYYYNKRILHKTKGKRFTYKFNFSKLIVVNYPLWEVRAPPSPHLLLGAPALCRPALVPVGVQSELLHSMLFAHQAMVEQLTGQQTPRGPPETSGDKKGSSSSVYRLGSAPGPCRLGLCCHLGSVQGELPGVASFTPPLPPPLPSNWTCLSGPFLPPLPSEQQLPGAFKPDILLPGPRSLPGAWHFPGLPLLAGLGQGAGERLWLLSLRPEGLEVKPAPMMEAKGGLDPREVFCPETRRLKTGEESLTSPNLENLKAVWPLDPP
Outline: as §1

ETS2 = biological target: T8, ETS2 (Homo sapiens, UniProt P15036 1-469); conditions: protein: recombinant; tags: N-terminal GST; dsDNA, one strand shown
T8 sequence: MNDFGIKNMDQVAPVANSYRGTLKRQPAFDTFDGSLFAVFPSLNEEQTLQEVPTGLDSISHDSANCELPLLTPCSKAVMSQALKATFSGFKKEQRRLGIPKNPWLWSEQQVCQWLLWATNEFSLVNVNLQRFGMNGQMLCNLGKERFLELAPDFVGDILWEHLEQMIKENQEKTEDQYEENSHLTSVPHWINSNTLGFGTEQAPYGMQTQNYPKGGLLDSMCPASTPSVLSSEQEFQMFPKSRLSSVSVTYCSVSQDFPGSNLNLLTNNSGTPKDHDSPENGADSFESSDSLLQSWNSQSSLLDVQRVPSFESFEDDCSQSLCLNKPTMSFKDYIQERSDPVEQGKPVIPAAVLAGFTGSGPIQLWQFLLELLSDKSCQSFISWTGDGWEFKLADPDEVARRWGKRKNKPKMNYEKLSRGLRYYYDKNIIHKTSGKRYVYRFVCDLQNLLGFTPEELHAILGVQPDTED
Outline: as §1

SPDEF = biological target: T9, SPDEF (Homo sapiens, UniProt O95238 1-335); conditions: protein: recombinant; tags: N-terminal GST; dsDNA, one strand shown
T9 sequence: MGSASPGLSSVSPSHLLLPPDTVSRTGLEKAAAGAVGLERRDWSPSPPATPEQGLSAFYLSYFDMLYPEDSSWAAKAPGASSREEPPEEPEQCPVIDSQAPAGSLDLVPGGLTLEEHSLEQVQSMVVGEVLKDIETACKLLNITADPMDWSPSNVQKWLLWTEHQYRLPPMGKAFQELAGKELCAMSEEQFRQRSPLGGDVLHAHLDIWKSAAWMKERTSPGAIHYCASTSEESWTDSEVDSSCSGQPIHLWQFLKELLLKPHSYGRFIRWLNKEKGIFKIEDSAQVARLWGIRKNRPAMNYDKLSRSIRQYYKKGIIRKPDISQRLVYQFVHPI
Outline: as §1

ETV7 = biological target: T10, ETV7 (Homo sapiens, UniProt Q9Y603 1-341); conditions: protein: recombinant; tags: N-terminal GST; dsDNA, one strand shown
T10 sequence: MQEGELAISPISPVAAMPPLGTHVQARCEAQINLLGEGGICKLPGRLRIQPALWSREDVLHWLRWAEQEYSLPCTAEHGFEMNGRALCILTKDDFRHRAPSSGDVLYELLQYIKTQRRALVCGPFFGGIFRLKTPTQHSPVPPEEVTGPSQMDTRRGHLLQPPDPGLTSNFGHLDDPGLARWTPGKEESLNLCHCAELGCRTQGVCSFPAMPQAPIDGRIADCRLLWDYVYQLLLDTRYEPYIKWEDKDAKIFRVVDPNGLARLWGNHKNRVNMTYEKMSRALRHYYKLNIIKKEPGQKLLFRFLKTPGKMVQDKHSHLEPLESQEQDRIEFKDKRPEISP
Outline: as §1

ELF5 = biological target: T11, ELF5 (Homo sapiens, UniProt Q9UKW6-2 1-255); conditions: protein: recombinant; tags: N-terminal GST; dsDNA, one strand shown
T11 sequence: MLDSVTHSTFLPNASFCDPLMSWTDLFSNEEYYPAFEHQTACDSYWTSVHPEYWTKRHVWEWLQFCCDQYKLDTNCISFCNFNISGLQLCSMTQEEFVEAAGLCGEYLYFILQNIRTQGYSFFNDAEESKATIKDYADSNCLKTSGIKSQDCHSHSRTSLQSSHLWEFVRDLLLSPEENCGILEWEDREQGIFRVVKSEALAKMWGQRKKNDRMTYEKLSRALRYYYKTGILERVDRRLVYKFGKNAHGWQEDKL
Outline: as §1

ETV3 = biological target: T12, ETV3 (Homo sapiens, UniProt P41162-2 1-143); conditions: protein: recombinant; tags: N-terminal GST; dsDNA, one strand shown
T12 sequence: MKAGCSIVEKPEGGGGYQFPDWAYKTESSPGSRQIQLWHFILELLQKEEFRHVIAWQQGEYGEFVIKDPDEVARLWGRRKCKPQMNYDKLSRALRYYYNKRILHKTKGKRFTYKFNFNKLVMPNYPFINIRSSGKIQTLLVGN
Outline: as §1

ETV6 = ETV6 (Homo sapiens, UniProt P41212 1-452); conditions: protein: recombinant; tags: N-terminal GST; dsDNA, one strand shown
Outline: as §1

Sequence of ELF4 (Q99607 whole entry): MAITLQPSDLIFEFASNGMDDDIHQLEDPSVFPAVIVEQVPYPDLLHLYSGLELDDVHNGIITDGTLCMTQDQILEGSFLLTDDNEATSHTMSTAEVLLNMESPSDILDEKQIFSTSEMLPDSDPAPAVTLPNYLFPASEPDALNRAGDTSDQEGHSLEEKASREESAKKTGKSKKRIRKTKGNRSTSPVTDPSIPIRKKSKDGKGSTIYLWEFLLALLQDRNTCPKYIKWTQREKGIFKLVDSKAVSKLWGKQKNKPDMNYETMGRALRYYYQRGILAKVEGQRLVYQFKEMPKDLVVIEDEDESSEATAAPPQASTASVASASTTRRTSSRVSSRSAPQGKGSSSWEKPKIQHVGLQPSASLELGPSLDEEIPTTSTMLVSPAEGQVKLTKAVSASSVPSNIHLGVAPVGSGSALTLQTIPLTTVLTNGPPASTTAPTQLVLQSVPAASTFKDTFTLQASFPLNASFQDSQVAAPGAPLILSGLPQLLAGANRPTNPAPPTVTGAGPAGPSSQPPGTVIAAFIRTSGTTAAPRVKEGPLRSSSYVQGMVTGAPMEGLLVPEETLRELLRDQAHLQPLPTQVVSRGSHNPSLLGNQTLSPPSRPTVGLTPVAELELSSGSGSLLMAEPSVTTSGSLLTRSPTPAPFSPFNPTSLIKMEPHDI
Sequence of HSF1 (Q00613 whole entry): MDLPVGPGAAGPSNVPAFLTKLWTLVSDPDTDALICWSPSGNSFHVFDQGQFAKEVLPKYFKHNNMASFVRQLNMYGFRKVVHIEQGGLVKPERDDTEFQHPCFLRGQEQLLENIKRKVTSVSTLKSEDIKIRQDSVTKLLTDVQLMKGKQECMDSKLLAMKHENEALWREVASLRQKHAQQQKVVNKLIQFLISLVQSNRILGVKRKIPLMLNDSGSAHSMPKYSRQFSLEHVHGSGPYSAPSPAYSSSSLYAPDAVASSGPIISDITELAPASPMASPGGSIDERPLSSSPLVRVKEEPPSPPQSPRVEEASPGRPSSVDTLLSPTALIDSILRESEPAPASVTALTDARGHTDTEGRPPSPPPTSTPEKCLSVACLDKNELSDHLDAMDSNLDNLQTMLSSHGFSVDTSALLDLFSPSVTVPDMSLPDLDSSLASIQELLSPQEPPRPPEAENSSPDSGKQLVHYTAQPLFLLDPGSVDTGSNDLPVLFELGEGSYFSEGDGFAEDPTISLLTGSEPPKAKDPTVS
Sequence of CRX (O43186 whole entry): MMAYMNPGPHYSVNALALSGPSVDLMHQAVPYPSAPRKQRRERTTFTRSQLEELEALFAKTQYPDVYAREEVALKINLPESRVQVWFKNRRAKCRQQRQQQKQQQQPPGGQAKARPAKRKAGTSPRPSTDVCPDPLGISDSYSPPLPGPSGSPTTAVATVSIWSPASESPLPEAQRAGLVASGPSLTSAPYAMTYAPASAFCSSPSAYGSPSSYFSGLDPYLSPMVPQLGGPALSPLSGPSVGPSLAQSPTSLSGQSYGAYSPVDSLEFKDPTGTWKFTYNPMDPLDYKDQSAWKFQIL
Sequence of ETV5 (P41161 whole entry): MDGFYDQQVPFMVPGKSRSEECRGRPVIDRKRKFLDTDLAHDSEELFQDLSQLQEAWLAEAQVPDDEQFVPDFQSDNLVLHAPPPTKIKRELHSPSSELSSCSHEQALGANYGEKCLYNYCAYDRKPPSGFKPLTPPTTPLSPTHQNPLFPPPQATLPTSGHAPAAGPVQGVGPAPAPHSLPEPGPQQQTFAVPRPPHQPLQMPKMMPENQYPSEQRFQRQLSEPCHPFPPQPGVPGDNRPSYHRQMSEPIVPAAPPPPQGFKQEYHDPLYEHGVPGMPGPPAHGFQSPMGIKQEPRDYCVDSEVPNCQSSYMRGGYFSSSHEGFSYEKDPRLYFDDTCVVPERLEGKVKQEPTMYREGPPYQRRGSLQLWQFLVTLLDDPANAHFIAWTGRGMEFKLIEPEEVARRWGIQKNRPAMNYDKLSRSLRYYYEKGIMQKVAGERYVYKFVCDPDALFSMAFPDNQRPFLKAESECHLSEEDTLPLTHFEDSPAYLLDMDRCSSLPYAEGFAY
Sequence of ETV1 (P50549 whole entry): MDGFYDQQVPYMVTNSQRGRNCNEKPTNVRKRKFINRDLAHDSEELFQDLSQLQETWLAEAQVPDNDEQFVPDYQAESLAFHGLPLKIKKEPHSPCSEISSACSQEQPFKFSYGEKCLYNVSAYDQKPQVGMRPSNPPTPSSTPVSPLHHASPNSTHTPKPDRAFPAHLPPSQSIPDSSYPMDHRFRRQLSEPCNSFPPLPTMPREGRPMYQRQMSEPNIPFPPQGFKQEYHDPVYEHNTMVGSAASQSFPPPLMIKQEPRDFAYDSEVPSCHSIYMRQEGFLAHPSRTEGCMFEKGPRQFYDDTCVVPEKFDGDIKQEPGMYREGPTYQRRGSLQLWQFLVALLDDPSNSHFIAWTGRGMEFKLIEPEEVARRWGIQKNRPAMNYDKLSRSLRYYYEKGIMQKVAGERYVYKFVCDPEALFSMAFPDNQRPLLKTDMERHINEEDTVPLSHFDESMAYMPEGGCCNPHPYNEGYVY
Sequence of ETV6 (P41212 whole entry): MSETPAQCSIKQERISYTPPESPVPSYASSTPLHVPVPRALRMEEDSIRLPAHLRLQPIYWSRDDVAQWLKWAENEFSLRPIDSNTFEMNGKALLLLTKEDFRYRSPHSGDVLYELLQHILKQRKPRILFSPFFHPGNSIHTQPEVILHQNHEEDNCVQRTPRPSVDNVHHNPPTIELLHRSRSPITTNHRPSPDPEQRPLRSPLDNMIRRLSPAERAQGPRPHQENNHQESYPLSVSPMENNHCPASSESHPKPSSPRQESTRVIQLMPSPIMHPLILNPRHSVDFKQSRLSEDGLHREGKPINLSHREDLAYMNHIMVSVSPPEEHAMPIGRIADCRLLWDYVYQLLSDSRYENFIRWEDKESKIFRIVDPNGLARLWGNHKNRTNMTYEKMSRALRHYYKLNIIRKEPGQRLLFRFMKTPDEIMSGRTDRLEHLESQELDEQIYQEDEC

For ATAACT, the binding signal (FEV) was 1.22 fold enrichment (6-mer frequency, TF over GST control), the binding signal (ETV5) was 1.29 fold enrichment (6-mer frequency, TF over GST control) and the binding signal (HSF1) was 1.15 fold enrichment (6-mer frequency, TF over GST control). The binding signal (SPIC) was 1.28 fold enrichment (6-mer frequency, TF over GST control), the binding signal (ELF4) was 1.25 fold enrichment (6-mer frequency, TF over GST control) and the binding signal (ELK4) was 1.22 fold enrichment (6-mer frequency, TF over GST control). For the same sequence, the binding signal (ETV2) was 1.39 fold enrichment (6-mer frequency, TF over GST control), the binding signal (ELF3) was 1.24 fold enrichment (6-mer frequency, TF over GST control) and the binding signal (CRX) was 1.29 fold enrichment (6-mer frequency, TF over GST control). The binding signal (ETV1) was 1.16 fold enrichment (6-mer frequency, TF over GST control), the binding signal (ERF) was 1.24 fold enrichment (6-mer frequency, TF over GST control) and the binding signal (ETV3L) was 1.22 fold enrichment (6-mer frequency, TF over GST control). The binding signal (ETS2) was 1.27 fold enrichment (6-mer frequency, TF over GST control), the binding signal (SPDEF) was 1.18 fold enrichment (6-mer frequency, TF over GST control) and the binding signal (ETV7) was 1.24 fold enrichment (6-mer frequency, TF over GST control). For the same sequence, the binding signal (ELF5) was 1.29 fold enrichment (6-mer frequency, TF over GST control), the binding signal (ETV3) was 1.34 fold enrichment (6-mer frequency, TF over GST control) and the binding signal (ETV6) was 1.27 fold enrichment (6-mer frequency, TF over GST control).
